For assay [1], the target named is Estrogen receptor (Homo sapiens) (UniProt P03372). Kind of assay: ATG_ERa_TRANS: Attagene TRANS-FACTORIAL HepG2 Assay for human Estrogen Receptor alpha (ERa) (AID 2282970; active = hit-call score of the fitted dose curve at least 0.9, where 1 is the maximum). To be noted: HepG2 Attagene TRANS ERa GAL4 reporter, mRNA. A digest of the protocol:
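Multiplexed cell-based reporter format in HepG2: chimeric ERa-Gal4 protein drives GAL4-UAS reporter transcription. Fluorescent reporter mRNA quantified by capillary electrophoresis 24 hours after dosing; endpoint fitted as signal gain against DMSO.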

A short description of assay [2]: BSK_3C_SRB: Viability Assessment in the BioMAP Diversity Plus: 3C Assay (AID 2283023).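 Note: fitted both ways against DMSO so a hit may be signal rise or drop.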 To be noted: primary human endothelial cells (HUVEC). Summed up: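 Overt cytotoxicity is gauged in parallel confluent HUVEC cultures by SRB total-protein staining at the time of biomarker measurement, 24 h after dosing. Gain or loss of signal is fitted versus DMSO.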
Read-out in assay [3]: Pselectin, SELP (gene 6403)
Kind of assay: BSK_4H_Pselectin: BioMAP Diversity Plus: 4H Assay for Pselectin Biomarker Activity (AID 2283026). To be noted: primary human endothelial cells (HUVEC); actives raise or lower the signal. A digest of the protocol:
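Human vascular endothelium from umbilical vein; P-selectin measured by ELISA at 24 h post-dose, with cytotoxicity checked by sulforhodamine B total-protein staining in parallel cultures (0.1% SRB after 10% TCA fixation, read at 560 nm).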

Assay [4] is described as follows: BSK_4H_SRB: Viability Assessment in the BioMAP Diversity Plus: 4H Assay (AID 2283027).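 Note: cells exposed to compound for 24 h before staining.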 The following applies: primary human endothelial cells (HUVEC). Summed up: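 Human umbilical vein endothelial cells, 24 h after chemical dosing; total protein measured by 0.1% sulforhodamine B staining after 10% TCA fixation, read at 560 nm. Bidirectional fitting against DMSO.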

Read-out in assay [5]: Urokinase-type plasminogen activator receptor (uPAR), PLAUR (gene 5329)
Kind of assay: BSK_4H_uPAR: BioMAP Diversity Plus: 4H Assay for Urokinase-type plasminogen activator receptor (uPAR) Biomarker Activity (AID 2283030). The following applies: primary human endothelial cells (HUVEC); actives raise or lower the signal. A digest of the protocol:
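Endpoint derived via bidirectional curve fitting against DMSO baseline; readout was ELISA detection of uPAR on umbilical vein endothelial cells at 24 h post-treatment, with SRB-stained parallel cultures assessing cytotoxicity.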

Read-out in assay [6]: Plasminogen activator inhibitor-1 (PAI1), SERPINE1 (gene 5054)
Kind of assay: BSK_BE3C_PAI1: BioMAP Diversity Plus: BE3C Assay for Plasminogen activator inhibitor-1 (PAI1) Biomarker Activity (AID 2283037). The following applies: primary human bronchial epithelial cells; actives raise or lower the signal. Summed up:
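PAI-1 biomarker levels in treated human bronchial epithelial cells are determined by ELISA at 24 h. Both increases and decreases relative to DMSO are fitted.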

Read-out in assay [7]: Tissue plasminogen activator (tPA), PLAT (gene 5327)
Kind of assay: BSK_BE3C_tPA: BioMAP Diversity Plus: BE3C Assay for Tissue plasminogen activator (tPA) Biomarker Activity (AID 2283041).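 Note: tPA level quantified by ELISA one day after compound addition.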 To be noted: primary human bronchial epithelial cells; actives raise or lower the signal. A digest of the protocol:
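Bidirectional curve fitting relative to DMSO defined activity, with tPA detected by ELISA in chemically treated human bronchial epithelial primary cells at 24 hours.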

Read-out in assay [8]: Macrophage colony-stimulating factor (MCSF), CSF1 (gene 1435)
Kind of assay: BSK_CASM3C_MCSF: BioMAP Diversity Plus: CASM3C Assay for Macrophage colony-stimulating factor (MCSF) Biomarker Activity (AID 2283044).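 Note: M-CSF protein amount quantified by ELISA after 24 h exposure.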 To be noted: primary human coronary artery smooth muscle cells; actives raise or lower the signal.

Assay [9] is described as follows: BSK_CASM3C_SRB: Viability Assessment in the BioMAP Diversity Plus: CASM3C Assay (AID 2283050).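 Note: cells exposed to compound for 24 h.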 The following applies: primary human coronary artery smooth muscle cells.
Read-out in assay [10]: Thrombomodulin, THBD (gene 7056)
Kind of assay: BSK_CASM3C_Thrombomodulin: BioMAP Diversity Plus: CASM3C Assay for Thrombomodulin Biomarker Activity (AID 2283051).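 Note: thrombomodulin protein level measured by ELISA 24 h after dosing.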 The following applies: primary human coronary artery smooth muscle cells; actives raise or lower the signal.

Read-out in assay [11]: Vascular cell adhesion molecule 1 (VCAM1), VCAM1 (gene 7412)
Kind of assay: BSK_CASM3C_VCAM1: BioMAP Diversity Plus: CASM3C Assay for Vascular cell adhesion molecule 1 (VCAM1) Biomarker Activity (AID 2283055).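 Note: VCAM-1 protein level quantified by ELISA on the cells.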 The following applies: primary human coronary artery smooth muscle cells; actives raise or lower the signal.

Read-out in assay [12]: TIMP metallopeptidase inhibitor 2 (TIMP2), TIMP2 (gene 7077)
Kind of assay: BSK_KF3CT_TIMP2: BioMAP Diversity Plus: KF3CT Assay for TIMP metallopeptidase inhibitor 2 (TIMP2) Biomarker Activity (AID 2283071). To be noted: primary human keratinocytes with fibroblasts; actives raise or lower the signal. Summed up: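 Keratinocyte–fibroblast co-culture, 24 h exposure; TIMP-2 ELISA, DMSO-normalised bidirectional fit. Parallel SRB (0.1%, TCA-fixed, 560 nm) total-protein staining gauges cytotoxicity.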

Read-out in assay [13]: Interleukin-1 alpha (IL1a), IL1A (gene 3552)
Kind of assay: BSK_LPS_IL1a: BioMAP Diversity Plus: LPS Assay for Interleukin-1 alpha (IL1a) Biomarker Activity (AID 2283080). The following applies: primary human HUVEC with PBMC; actives raise or lower the signal. Summed up:
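Primary human HUVEC and PBMC co-culture stimulated with LPS is dosed and harvested at 24 h. Both increases and decreases in ELISA-measured IL-1a are scored relative to DMSO.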

Read-out in assay [14]: Monocyte Chemoattractant Protein-1 (MCP1), CCL2 (gene 6347)
Kind of assay: BSK_LPS_MCP1: BioMAP Diversity Plus: LPS Assay for Monocyte Chemoattractant Protein-1 (MCP1) Biomarker Activity (AID 2283081). The following applies: primary human HUVEC with PBMC; actives raise or lower the signal. Summed up:
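Values derive from bidirectional fitting against DMSO of ELISA-measured MCP-1 in a human primary endothelial and mononuclear cell co-culture, 24 h after chemical addition under LPS activation.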

A short description of assay [15]: BSK_LPS_PGE2: BioMAP Diversity Plus: LPS Assay for Prostaglandin E2 (PGE2) Biomarker Activity (AID 2283082). To be noted: primary human HUVEC with PBMC; actives raise or lower the signal. Summed up: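 Endpoint derived from bidirectional curve fitting versus DMSO of ELISA-measured PGE2 in LPS-stimulated human primary vascular co-culture (HUVEC with PBMC) harvested at 24 h.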

Read-out in a further assay: CD38, CD38 (gene 952)
Kind of assay: BSK_SAg_CD38: BioMAP Diversity Plus: SAg Assay for CD38 Biomarker Activity (AID 2283087). To be noted: primary human HUVEC with PBMC; actives raise or lower the signal. A digest of the protocol: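 Fluorescence ELISA of cell-surface CD38 served as the read-out, with either increase or decrease fitted against DMSO controls. Cells were a human umbilical vein endothelium plus PBMC co-culture under SEB/TSST-1 stimulation, measured 24 h after dosing.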

Read-out in a further assay: CD69, CD69 (gene 969)
Kind of assay: BSK_SAg_CD69: BioMAP Diversity Plus: SAg Assay for CD69 Biomarker Activity (AID 2283089).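 For AC50: cell surface CD69 protein quantified by ELISA with fluorescence detection.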 To be noted: primary human HUVEC with PBMC; actives raise or lower the signal. A digest of the protocol:
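ELISA, fluorescence read-out: CD69 on human umbilical vein endothelial cell + PBMC co-culture, 24 h post-dosing. Gain or loss of signal fitted bidirectionally against DMSO baseline.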

Read-out in assay [16]: E-selectin (Homo sapiens) (UniProt P16581)
Kind of assay: BSK_SAg_Eselectin: BioMAP Diversity Plus: SAg Assay for Eselectin Biomarker Activity (AID 2283091). The following applies: primary human HUVEC with PBMC; actives raise or lower the signal. A digest of the protocol:
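Endpoint values derive from bidirectional fitting relative to DMSO, using ELISA-measured E-selectin in a human vascular co-culture (umbilical vein endothelium plus PBMC) sampled 24 h after dosing.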

Read-out in assay [17]: Monokine induced gamma interferon (MIG), CXCL9 (gene 4283)
Kind of assay: BSK_SAg_MIG: BioMAP Diversity Plus: SAg Assay for Monokine induced gamma interferon (MIG) Biomarker Activity (AID 2283092). To be noted: primary human HUVEC with PBMC; actives raise or lower the signal. A digest of the protocol: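 ELISA readout of MIG/CXCL9; primary human umbilical vein endothelial cells co-cultured with peripheral blood mononuclear cells; 24 h post-dose; gain/loss fit vs DMSO baseline.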

Assay [18] can be described thus: BSK_SAg_Proliferation: Cell Proliferation Assessment in the BioMAP Diversity Plus: SAg Assay (AID 2283095).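 Note: relative cell number as total protein by SRB absorbance in sub-confluent culture.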 To be noted: primary human HUVEC with PBMC. Summed up:
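Readout is SRB-stained protein (560 nm) in a primary human HUVEC and PBMC co-culture; sub-confluent cultures are read at 96 h. Activity is fitted bidirectionally using DMSO as baseline.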

Inconclusive results are not listed. Activity calls are given as the source filed them. Rule for the calls, unless noted: active = hit-call score of the fitted dose curve at least 0.9, where 1 is the maximum; inactive = score below 0.9.

Estrogen receptor (Homo sapiens), sequence (P03372 whole entry, looked up, the tested form may be a part): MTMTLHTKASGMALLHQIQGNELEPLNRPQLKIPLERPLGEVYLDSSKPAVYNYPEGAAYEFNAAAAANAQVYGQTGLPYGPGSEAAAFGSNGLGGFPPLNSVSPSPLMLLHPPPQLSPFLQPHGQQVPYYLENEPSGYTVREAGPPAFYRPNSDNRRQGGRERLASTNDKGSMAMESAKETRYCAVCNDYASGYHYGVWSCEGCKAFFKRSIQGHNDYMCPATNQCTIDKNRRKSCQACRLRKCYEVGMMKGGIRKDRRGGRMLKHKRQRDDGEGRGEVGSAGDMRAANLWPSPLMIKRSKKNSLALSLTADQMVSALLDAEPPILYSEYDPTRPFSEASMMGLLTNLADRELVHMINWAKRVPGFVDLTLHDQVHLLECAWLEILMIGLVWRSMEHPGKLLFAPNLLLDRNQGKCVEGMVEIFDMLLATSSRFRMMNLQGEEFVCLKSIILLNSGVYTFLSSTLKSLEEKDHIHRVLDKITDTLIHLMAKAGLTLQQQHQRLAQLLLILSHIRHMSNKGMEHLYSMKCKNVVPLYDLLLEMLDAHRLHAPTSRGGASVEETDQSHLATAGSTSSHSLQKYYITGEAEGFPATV
E-selectin (Homo sapiens), sequence (P16581 whole entry, looked up): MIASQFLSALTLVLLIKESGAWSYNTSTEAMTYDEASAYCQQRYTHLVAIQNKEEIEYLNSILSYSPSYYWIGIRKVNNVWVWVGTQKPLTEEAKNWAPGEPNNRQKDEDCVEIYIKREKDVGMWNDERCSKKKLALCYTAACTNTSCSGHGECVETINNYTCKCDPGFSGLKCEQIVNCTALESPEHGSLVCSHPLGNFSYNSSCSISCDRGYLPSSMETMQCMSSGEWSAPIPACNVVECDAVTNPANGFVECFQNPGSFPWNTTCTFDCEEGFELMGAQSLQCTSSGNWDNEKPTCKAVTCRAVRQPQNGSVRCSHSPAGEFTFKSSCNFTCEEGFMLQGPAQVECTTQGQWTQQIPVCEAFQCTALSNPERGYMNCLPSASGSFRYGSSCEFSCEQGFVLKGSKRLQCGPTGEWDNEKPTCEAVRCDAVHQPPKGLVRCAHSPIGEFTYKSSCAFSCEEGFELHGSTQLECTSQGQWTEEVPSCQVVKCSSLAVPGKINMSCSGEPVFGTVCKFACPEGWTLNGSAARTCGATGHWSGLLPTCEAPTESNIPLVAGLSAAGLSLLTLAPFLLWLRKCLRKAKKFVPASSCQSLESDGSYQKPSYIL

`O=[N+]([O-])c1cc(C(F)(F)F)c(Cl)c([N+](=O)[O-])c1Cl`: in assay [1], the AC50 (commonly the concentration at which the activity in the assay is half-maximal) is 14.6 µM (active).

Consider `CCCCNP(N)(N)=S`, for which the molecule was called inactive in assay [1].

Turning to `O=P(O)(Oc1ccccc1)Oc1ccccc1`, the call in assay [1] was inactive.

For the molecule `O=c1[nH]c(Cl)c(Cl)cc1Cl`, the result in assay [2], in assay [3], in assay [4], in [5], in [6] and in [7] was inactive. For the same molecule, the result in [8], in [9], in [10], in assay [11], in assay [12] and in assay [13] was inactive. Further, the outcome in [14] is “inactive”; in assay [15], “inactive”; in the assay with CD38, CD38 (gene 952), “inactive”; in the assay with CD69, CD69 (gene 969) it was “inactive”; in [16], “inactive”; in assay [17], “inactive”. In addition, the result in [18] was inactive.

On to `CC(C)(C)C(=O)CCl`, for which the call in [1], in [2], in assay [3], in assay [4], in [5] and in assay [6] was inactive. The outcome in assay [7], in [9], in assay [10], in [12], in assay [14] and in assay [15] was inactive. For the same molecule, the outcome in assay [17] was inactive. The concentration at half-maximal activity (AC50) in assay [8] was 0.65 µM (active); in assay [11], 11.7 µM (active); in assay [13], 33.9 µM (active); with CD38, CD38 (gene 952), 27 µM (active); with CD69, CD69 (gene 969) it was 8.75 µM (active); in assay [16] it was 20 µM (active). For the same molecule, the AC50 in [18] was 23.1 µM (active).

Regarding `CCN(CC)C(=S)S`, the molecule was called inactive in assay [1].

Take `CCCCOP(=O)(O)OCCCC`: in assay [1], the molecule was classed as inactive.

Take `Nc1ccccc1C(=O)Oc1ccc2ccccc2c1`: in [1], the AC50 is 12.8 µM (active).

On to `CCCOC(=O)c1ccccc1C(=O)OCCC`, for which the concentration at half-maximal activity (AC50) in assay [1] is 33.7 µM (active). For the same molecule, the outcome in [2], in [3], in assay [4], in [5], in assay [6] and in assay [7] was inactive. The result in assay [8], in assay [9], in assay [10], in assay [11], in assay [12] and in [13] was inactive. The outcome in [14] was “inactive”; in assay [15], “inactive”; with CD38, CD38 (gene 952), “inactive”; in the assay with CD69, CD69 (gene 969) it was “inactive”; in [16] it was “inactive”; in [17] it was “inactive”. Besides, the result in [18] was inactive.

As for `C[C@]12CCC(=O)C(O)=C1CC[C@@H]1[C@@H]2CC[C@]2(C)C(=O)CC[C@@H]12`, in assay [1], the AC50 was 9.42 µM (active).

Values taken from PubChem BioAssay (EPA / NIEHS).
